# Data: PubChem BioAssay AID1159580 (chemical genetic matrix, 2015)
# Where “and” joins values, the source holds several entries; their conditions need not be identical. Equal entries are not always repeated. Out of some 5,500 compounds screened, about 2,000 (36%) were called active. Not shown: some 18% with an inconclusive outcome. Cut-off read from the data, not from the text of the source: active = normalized growth mostly below about 0.91 (no sharp cut-off); inconclusive = no clear call, values can overlap the other calls; inactive = mostly above about 0.92. The list shows a part of the results.
# Assay: chemical genetic growth profiling, strain panel (AID 1159580);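 note: tested at 20 µM; growth read once vehicle control cultures reached saturation at 30 °C; 1 = growth at the plate median or of vehicle wells; lower values mean less growth of the strain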
# Details: S. cerevisiae deletion strains, growth OD
smiles,measurement,setting,value
O=C(O[C@@H]1Cc2c(O)cc(O)cc2O[C@@H]1c1cc(O)c(=O)c2c(O)c(O)cc([C@H]3Oc4cc(O)cc(O)c4C[C@H]3OC(=O)c3cc(O)c(O)c(O)c3)c2c1)c1cc(O)c(O)c(O)c1,normalized growth,"locus YAL013W, strain DEP1, stronger effect = lower value",0.633 (active)
same,normalized growth,"locus YAL021C, strain ccr4, stronger effect = lower value",0.0843 (active)
same,normalized growth,"locus YAL026C, strain drs2, stronger effect = lower value",0.432 (active)
same,normalized growth,"locus YAL030W, strain snc1, stronger effect = lower value",0.604 (active)
same,normalized growth,"locus YBL061C, strain skt5, stronger effect = lower value",0.513 (active)
same,normalized growth,"locus YBR009C, strain hhf1, stronger effect = lower value",0.434 (active)
same,normalized growth,"locus YBR021W, strain FUR4, stronger effect = lower value",0.986 (inactive)
same,normalized growth,"locus YBR023C, strain chs3, stronger effect = lower value",0.43 (active)
same,normalized growth,"locus YBR171W, strain sec66, stronger effect = lower value",0.918 (inactive)
same,normalized growth,"locus YBR229C, strain ROT2, stronger effect = lower value",0.981 (inactive)
same,normalized growth,"locus YBR231C, strain swc5, stronger effect = lower value",0.418 (active)
same,normalized growth,"locus YBR279W, strain paf1, stronger effect = lower value",0.554 (active)
same,normalized growth,"locus YCL011C, strain gbp2, stronger effect = lower value",0.509 (active)
same,normalized growth,"locus YCL016C, strain dcc1, stronger effect = lower value",0.754 (active)
same,normalized growth,"locus YCL029C, strain bik1, stronger effect = lower value",0.966 (inactive)
same,normalized growth,"locus YCL061C, strain MRC1, stronger effect = lower value",0.724 (active)
same,normalized growth,"locus YCL069W, strain vba3, stronger effect = lower value",0.776 (active)
same,normalized growth,"locus YCR088W, strain abp1, stronger effect = lower value",0.892 (active)
same,normalized growth,"locus YDL005C, strain med2, stronger effect = lower value",0.821 (active)
same,normalized growth,"locus YDL035C, strain GPR1, stronger effect = lower value",0.658 (active)
same,normalized growth,"locus YDL040C, strain nat1, stronger effect = lower value",0.868 (active)
same,normalized growth,"locus YDL074C, strain BRE1, stronger effect = lower value",0.58 (active)
same,normalized growth,"locus YDL101C, strain DUN1, stronger effect = lower value",0.706 (active)
same,normalized growth,"locus YDL134C, strain PPH21, stronger effect = lower value",0.741 (active)
same,normalized growth,"locus YDL185W, strain tfp1, stronger effect = lower value",0.995 (inactive)
same,normalized growth,"locus YDL192W, strain arf1, stronger effect = lower value",0.955 (inactive)
same,normalized growth,"locus YDR001C, strain nth1, stronger effect = lower value",0.962 (inactive)
same,normalized growth,"locus YDR069C, strain doa4, stronger effect = lower value",0.105 (active)
same,normalized growth,"locus YDR101C, strain arx1, stronger effect = lower value",1 (inactive)
same,normalized growth,"locus YDR137W, strain rgp1, stronger effect = lower value",0.485 (active)
same,normalized growth,"locus YDR150W, strain NUM1, stronger effect = lower value",0.851 (active)
same,normalized growth,"locus YDR159W, strain sac3, stronger effect = lower value",0.735 (active)
same,normalized growth,"locus YDR162C, strain NBP2, stronger effect = lower value",0.344 (active)
same,normalized growth,"locus YDR195W, strain ref2",0.76 (active)
same,normalized growth,"locus YDR297W, strain sur2, stronger effect = lower value",0.45 (active)
same,normalized growth,"locus YDR318W, strain mcm21, stronger effect = lower value",0.981 (inactive)
same,normalized growth,"locus YDR334W, strain swr1, stronger effect = lower value",0.468 (active)
same,normalized growth,"locus YDR335W, strain msn5, stronger effect = lower value",0.604 (active)
same,normalized growth,"locus YDR388W, stronger effect = lower value",1.01 (inactive)
same,normalized growth,"locus YDR392W, strain spt3, stronger effect = lower value",0.81 (inactive)
same,normalized growth,"locus YDR502C, strain sam2, stronger effect = lower value",0.866 (active)
same,normalized growth,"locus YEL003W, strain gim4, stronger effect = lower value",0.527 (active)
same,normalized growth,"locus YEL037C, strain rad23, stronger effect = lower value",0.686 (active)
same,normalized growth,"locus YEL061C, strain CIN8 (second series), stronger effect = lower value",0.915 (inactive)
same,normalized growth,"locus YEL061C, strain CIN8, stronger effect = lower value",0.817 (active)
same,normalized growth,"locus YER015W, strain faa2, stronger effect = lower value",0.305 (active)
same,normalized growth,"locus YER016W, strain bim1, stronger effect = lower value",0.823 (active)
same,normalized growth,"locus YER110C, stronger effect = lower value",1.04 (inactive)
same,normalized growth,"locus YER111C, strain swi4, stronger effect = lower value",0.692 (active)
same,normalized growth,"locus YER155C, strain BEM2 (second series), stronger effect = lower value",0.836 (active)
same,normalized growth,"locus YER155C, strain BEM2, stronger effect = lower value",1 (inactive)
same,normalized growth,"locus YER167W, strain BCK2, stronger effect = lower value",0.896 (active)
same,normalized growth,"locus YFR010W, strain ubp6, stronger effect = lower value",0.571 (active)
same,normalized growth,"locus YGL078C, strain dbp3, stronger effect = lower value",1.02 (inactive)
same,normalized growth,"locus YGL086W, strain mad1, stronger effect = lower value",0.893 (active)
same,normalized growth,"locus YGL167C, strain pmr1, stronger effect = lower value",0.551 (active)
same,normalized growth,"locus YGL173C, strain kem1, stronger effect = lower value",0.181 (active)
same,normalized growth,"locus YGL227W, strain vid30, stronger effect = lower value",0.989 (inactive)
same,normalized growth,"locus YGL240W, strain doc1, stronger effect = lower value",0.693 (active)
same,normalized growth,"locus YGL248W, strain PDE1, stronger effect = lower value",0.681 (active)
same,normalized growth,"locus YGL253W, strain hxk2, stronger effect = lower value",0.555 (active)
same,normalized growth,"locus YGR078C, strain PAC10, stronger effect = lower value",0.787 (active)
same,normalized growth,"locus YGR135W, strain pre9, stronger effect = lower value",0.828 (active)
same,normalized growth,"locus YGR229C, strain SMI1, stronger effect = lower value",0.0949 (active)
same,normalized growth,"locus YGR252W, strain gcn5, stronger effect = lower value",0.896 (inactive)
same,normalized growth,"locus YHR013C, strain ard1, stronger effect = lower value",0.322 (active)
same,normalized growth,"locus YHR027C, strain rpn1, stronger effect = lower value",0.186 (active)
same,normalized growth,"locus YHR030C, strain SLT2, stronger effect = lower value",0.856 (active) and 1.02 (inactive)
same,normalized growth,"locus YHR079C, strain IRE1 (second series), stronger effect = lower value",1.01 (inactive)
same,normalized growth,"locus YHR079C, strain IRE1, stronger effect = lower value",1.04 (inactive)
same,normalized growth,"locus YHR094C, strain hxt1, stronger effect = lower value",1.04 (inactive)
same,normalized growth,"locus YHR129C, strain ARP1, stronger effect = lower value",0.845 (active)
same,normalized growth,"locus YHR142W, strain chs7, stronger effect = lower value",0.493 (active)
same,normalized growth,"locus YHR200W, strain rpn10, stronger effect = lower value",0.969 (inactive)
same,normalized growth,"locus YIL066C, strain RNR3, stronger effect = lower value",0.509 (active)
same,normalized growth,"locus YIL073C, strain SPO22, stronger effect = lower value",0.196 (active)
same,normalized growth,"locus YIL125W, strain kgd1, stronger effect = lower value",1.04 (inactive)
same,normalized growth,"locus YIR030C, strain dcg1, stronger effect = lower value",1.03 (inactive)
same,normalized growth,"locus YJL092W, strain hpr5, stronger effect = lower value",0.856 (active)
same,normalized growth,"locus YJL095W, strain BCK1 (second series), stronger effect = lower value",0.269 (active)
same,normalized growth,"locus YJL095W, strain BCK1, stronger effect = lower value",0.59 (active) and 1.02 (inactive)
same,normalized growth,"locus YJL115W, strain asf1, stronger effect = lower value",0.91 (inactive)
same,normalized growth,"locus YJL129C, strain trk1, stronger effect = lower value",0.812 (active)
same,normalized growth,"locus YJL134W, strain LCB3, stronger effect = lower value",0.965 (inactive)
same,normalized growth,"locus YJL154C, strain vps35, stronger effect = lower value",0.842 (active)
same,normalized growth,"locus YJL164C, strain tpk1, stronger effect = lower value",0.419 (active)
same,normalized growth,"locus YJL166W, strain qcr8, stronger effect = lower value",0.371 (active)
same,normalized growth,"locus YJL168C, strain set2, stronger effect = lower value",1.01 (inactive)
same,normalized growth,"locus YJL187C, strain SWE1 (second series), stronger effect = lower value",0.512 (active)
same,normalized growth,"locus YJL187C, strain SWE1, stronger effect = lower value",0.457 (active)
same,normalized growth,"locus YJR043C, strain POL32, stronger effect = lower value",0.599 (active)
same,normalized growth,"locus YJR066W, strain TOR1, stronger effect = lower value",0.96 (inactive)
